# Laboratory results: the supplement of paper PMC11006884
# Targets with a hit are over-represented here; the source holds about 6,500 in all. About 2% of all pairs of compound and target were hits. Unmarked numbers belong to inactive results.
# Compound: COC(=O)C#Cc1ccccc1 [methyl 3-phenylpropiolate]
# Assay: log2 ratio of iodoacetamide-alkyne labeling of the cysteine site, DMSO over compound (competition); higher = stronger covalent engagement of the cysteine by the compound, active = 1 or more
# Conditions: 500 µM; treatment time 1 h; system: HEK293T cell lysate
# How it was run: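 HEK293T lysate at 2 mg/mL was treated with vehicle or electrophile (500 µM) for 1 h at ambient temperature, then labelled with iodoacetamide alkyne (1 h), clicked to sCIP-TMT reagents, pooled, digested with trypsin overnight at 37 °C, enriched on streptavidin and eluted with acid. Peptides were analysed by Orbitrap Eclipse LC-MS/MS with FAIMS and quantified in FragPipe, using duplicate channels and three replicates, with cysteines quantified in only one replicate excluded. The log2 competition ratio for each cysteine is the mean control-channel reporter intensity divided by the mean compound-channel reporter intensity.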
# Sequence of UniProt Q9Y2D4 (Q9Y2D4 whole entry, looked up): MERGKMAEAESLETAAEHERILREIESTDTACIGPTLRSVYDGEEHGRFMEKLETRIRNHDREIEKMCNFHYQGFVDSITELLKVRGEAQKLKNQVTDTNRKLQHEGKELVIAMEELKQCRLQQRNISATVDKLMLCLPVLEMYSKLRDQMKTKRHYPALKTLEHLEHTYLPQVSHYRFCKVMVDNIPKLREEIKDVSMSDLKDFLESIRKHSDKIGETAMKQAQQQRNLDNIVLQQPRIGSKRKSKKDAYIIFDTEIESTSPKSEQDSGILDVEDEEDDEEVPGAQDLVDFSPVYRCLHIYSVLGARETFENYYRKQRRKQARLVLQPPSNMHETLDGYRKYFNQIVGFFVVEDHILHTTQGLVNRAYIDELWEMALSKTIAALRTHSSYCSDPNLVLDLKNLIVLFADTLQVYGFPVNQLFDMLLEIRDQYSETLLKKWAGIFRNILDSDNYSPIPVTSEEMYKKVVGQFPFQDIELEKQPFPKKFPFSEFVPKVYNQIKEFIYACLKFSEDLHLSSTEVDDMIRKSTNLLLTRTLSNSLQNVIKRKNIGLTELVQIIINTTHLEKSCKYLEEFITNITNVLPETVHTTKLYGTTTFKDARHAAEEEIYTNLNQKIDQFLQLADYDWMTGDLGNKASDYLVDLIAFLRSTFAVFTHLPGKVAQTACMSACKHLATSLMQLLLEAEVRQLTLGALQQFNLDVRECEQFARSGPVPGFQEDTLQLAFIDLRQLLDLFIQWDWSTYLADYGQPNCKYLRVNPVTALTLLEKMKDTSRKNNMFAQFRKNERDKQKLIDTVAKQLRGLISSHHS
# Sequence of UniProt Q9BYW2 (Q9BYW2 whole entry, looked up): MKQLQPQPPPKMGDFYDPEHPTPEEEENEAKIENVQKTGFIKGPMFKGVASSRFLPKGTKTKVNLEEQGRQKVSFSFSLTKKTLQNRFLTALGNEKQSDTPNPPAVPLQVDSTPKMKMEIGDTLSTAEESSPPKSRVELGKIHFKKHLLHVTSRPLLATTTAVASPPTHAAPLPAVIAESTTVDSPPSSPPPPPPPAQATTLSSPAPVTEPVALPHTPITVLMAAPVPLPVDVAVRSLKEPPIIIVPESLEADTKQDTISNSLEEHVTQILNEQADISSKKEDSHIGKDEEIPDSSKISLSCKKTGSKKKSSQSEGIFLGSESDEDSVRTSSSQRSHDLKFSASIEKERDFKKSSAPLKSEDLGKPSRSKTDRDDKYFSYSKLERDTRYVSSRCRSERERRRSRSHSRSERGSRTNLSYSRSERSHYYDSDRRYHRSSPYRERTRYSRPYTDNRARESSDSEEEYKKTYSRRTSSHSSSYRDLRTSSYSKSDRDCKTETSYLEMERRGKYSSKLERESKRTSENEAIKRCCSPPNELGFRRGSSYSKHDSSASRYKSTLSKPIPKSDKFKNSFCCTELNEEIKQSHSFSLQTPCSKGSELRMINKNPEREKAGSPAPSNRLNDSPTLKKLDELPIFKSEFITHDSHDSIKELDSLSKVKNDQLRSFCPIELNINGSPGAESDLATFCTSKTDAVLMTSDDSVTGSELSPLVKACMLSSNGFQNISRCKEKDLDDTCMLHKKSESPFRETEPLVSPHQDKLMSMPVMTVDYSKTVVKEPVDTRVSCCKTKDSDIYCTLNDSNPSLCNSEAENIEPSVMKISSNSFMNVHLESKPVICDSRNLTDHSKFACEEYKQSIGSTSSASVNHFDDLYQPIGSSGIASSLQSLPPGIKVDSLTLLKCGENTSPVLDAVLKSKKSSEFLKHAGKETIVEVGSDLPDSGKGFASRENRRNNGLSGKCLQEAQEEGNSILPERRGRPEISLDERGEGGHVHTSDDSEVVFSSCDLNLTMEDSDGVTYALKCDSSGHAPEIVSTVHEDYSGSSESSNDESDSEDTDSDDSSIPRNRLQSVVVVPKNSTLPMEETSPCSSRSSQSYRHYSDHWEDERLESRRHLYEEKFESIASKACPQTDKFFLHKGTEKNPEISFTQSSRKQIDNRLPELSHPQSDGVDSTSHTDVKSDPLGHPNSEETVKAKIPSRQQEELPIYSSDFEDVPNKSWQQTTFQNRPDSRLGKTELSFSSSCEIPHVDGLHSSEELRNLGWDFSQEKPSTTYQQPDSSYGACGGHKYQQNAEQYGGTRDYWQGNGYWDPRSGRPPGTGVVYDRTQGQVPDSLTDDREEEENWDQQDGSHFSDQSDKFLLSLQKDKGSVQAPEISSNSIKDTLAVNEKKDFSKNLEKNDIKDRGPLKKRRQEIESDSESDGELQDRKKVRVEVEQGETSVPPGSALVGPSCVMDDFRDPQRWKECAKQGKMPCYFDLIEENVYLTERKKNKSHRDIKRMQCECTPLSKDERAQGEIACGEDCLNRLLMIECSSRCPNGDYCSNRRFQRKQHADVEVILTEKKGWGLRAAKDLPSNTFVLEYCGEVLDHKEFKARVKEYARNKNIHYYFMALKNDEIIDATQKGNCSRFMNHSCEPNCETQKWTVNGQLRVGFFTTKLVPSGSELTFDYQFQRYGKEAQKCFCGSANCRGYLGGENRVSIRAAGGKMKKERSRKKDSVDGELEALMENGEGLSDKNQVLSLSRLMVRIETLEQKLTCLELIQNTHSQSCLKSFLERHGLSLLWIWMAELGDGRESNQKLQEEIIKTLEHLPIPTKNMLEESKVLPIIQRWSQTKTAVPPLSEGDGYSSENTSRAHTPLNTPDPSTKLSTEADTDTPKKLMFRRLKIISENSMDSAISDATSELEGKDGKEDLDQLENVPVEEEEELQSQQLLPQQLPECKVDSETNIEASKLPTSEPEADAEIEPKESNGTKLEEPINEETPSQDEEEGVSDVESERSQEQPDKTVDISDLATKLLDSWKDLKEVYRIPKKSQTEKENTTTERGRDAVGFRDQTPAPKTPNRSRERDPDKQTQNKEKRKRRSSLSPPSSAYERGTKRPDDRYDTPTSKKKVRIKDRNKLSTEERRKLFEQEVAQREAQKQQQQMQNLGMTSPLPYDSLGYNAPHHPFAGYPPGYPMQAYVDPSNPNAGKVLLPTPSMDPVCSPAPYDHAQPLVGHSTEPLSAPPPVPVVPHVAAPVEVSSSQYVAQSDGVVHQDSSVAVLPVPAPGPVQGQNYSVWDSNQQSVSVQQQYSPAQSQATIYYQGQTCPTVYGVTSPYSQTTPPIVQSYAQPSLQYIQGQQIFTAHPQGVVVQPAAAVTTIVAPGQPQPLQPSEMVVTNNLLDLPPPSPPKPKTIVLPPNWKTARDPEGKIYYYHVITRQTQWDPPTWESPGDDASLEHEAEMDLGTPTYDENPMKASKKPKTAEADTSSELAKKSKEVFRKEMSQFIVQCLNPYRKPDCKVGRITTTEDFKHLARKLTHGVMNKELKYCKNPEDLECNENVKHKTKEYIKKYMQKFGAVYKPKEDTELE
# Sequence of UniProt Q9BV68 (Q9BV68 whole entry, looked up): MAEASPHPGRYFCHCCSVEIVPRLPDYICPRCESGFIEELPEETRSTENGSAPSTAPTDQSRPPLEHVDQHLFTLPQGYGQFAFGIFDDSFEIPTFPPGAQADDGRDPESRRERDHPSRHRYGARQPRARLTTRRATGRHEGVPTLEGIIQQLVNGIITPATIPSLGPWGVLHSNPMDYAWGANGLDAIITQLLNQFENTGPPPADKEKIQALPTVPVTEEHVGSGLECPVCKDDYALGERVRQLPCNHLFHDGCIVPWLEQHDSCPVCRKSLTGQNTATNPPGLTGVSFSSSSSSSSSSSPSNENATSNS
# Sequence of UniProt Q9NRR5 (Q9NRR5 whole entry): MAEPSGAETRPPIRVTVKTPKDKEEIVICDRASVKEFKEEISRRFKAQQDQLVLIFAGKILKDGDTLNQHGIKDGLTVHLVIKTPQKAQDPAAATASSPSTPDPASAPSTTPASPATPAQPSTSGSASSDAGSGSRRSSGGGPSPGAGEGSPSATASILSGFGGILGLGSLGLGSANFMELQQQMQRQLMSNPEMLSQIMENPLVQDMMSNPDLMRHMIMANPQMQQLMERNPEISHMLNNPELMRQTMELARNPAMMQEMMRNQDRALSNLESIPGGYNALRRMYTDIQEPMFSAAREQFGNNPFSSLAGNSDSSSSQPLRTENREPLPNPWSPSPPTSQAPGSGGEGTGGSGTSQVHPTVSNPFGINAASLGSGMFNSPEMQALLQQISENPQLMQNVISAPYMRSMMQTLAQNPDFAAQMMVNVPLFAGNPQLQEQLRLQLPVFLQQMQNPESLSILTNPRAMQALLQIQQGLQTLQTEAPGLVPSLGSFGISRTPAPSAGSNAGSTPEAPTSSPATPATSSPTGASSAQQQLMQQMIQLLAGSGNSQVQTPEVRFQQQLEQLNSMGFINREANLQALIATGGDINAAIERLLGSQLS
# Sequence of UniProt Q9ULW0 (Q9ULW0 whole entry, looked up): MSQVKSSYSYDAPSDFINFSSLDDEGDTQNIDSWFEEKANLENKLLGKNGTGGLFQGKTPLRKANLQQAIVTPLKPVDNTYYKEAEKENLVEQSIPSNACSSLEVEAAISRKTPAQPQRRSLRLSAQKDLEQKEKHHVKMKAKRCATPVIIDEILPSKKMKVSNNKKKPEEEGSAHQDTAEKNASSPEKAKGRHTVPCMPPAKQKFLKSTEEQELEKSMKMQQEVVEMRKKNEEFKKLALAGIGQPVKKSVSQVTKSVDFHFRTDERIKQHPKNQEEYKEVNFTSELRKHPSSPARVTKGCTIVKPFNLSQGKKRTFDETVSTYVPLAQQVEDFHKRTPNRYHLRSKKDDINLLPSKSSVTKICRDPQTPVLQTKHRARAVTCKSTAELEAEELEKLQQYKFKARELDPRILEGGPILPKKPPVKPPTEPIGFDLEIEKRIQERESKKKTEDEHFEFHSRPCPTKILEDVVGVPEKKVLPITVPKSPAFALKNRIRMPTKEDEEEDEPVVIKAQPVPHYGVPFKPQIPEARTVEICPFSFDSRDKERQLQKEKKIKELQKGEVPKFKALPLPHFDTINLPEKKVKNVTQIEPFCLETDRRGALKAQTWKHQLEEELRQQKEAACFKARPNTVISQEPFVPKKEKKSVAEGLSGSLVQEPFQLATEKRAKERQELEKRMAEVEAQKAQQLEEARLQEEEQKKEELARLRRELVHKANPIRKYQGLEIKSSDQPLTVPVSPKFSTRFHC
row,Target,log2 ratio of iodoacetamide-alkyne labeling
1,SPATA5L1 C309 (UniProt Q9BVQ7),1.11 (active)
2,EXOC6B C68 (UniProt Q9Y2D4),-0.0384
3,UniProt Q9Y5J5_C87,0.486
4,JMJD4 C101 (UniProt Q9H9V9),0.898
5,KIDINS220 C867 (UniProt Q9ULH0),0.436
6,LSM7 C76 (UniProt Q9UK45),0.0557
7,ATXN10 C354 (UniProt Q9UBB4),1.32 (active)
8,ASF1B C178 (UniProt Q9NVP2),1.22 (active)
9,TLN1 C2161 (UniProt Q9Y490),-0.0698
10,UBE2O C406 (UniProt Q9C0C9),1.46 (active)
11,SETD2 C958 (UniProt Q9BYW2),1.02 (active)
12,GPHN C26 (UniProt Q9NQX3),-0.0135
13,PRR12 C322 (UniProt Q9ULL5),0.259
14,SAMHD1 C80 (UniProt Q9Y3Z3),0.175
15,UniProt Q9HBK9_C32,1.1 (active)
16,UniProt Q9BYG3_C269,0.771
17,GPHN C293 (UniProt Q9NQX3),1.12 (active)
18,PPME1 C381 (UniProt Q9Y570),1.48 (active)
19,OPA3 C164 (UniProt Q9H6K4),0.331
20,FAM83D C19 (UniProt Q9H4H8),1.11 (active)

row,Target,log2 ratio of iodoacetamide-alkyne labeling
1,POLDIP2 C143 (UniProt Q9Y2S7),0.786
2,TCAF1 C488 (UniProt Q9Y4C2),0.36
3,NOTCH3 C134 (UniProt Q9UM47),1.63 (active)
4,RAB3GAP2 C67 (UniProt Q9H2M9),0.306
5,UBQLN4 C29 (UniProt Q9NRR5),1.12 (active)
6,ASF1B C172 (UniProt Q9NVP2),1.22 (active)
7,UNC45A C34 (UniProt Q9H3U1),0.0992
8,PPME1 C386 (UniProt Q9Y570),1.48 (active)
9,KIDINS220 C412 (UniProt Q9ULH0),0.0082
10,UBE2O C598 (UniProt Q9C0C9),0.166
11,PUS7L C142 (UniProt Q9H0K6),-0.0378
12,DDA1 C25 (UniProt Q9BW61),0.36
13,UniProt Q9UBD5_C158,1.13 (active)
14,RNF126 C15 (UniProt Q9BV68),0.119
15,KCTD5 C28 (UniProt Q9NXV2),0.129
16,FARSB C195 (UniProt Q9NSD9),0.621
17,TELO2 C367 (UniProt Q9Y4R8),0.0485
18,TPX2 C145 (UniProt Q9ULW0),0.384
19,GNL3 C234 (UniProt Q9BVP2),0.259
